The source of these data is PubChem BioAssay.

Values without a mark were called inactive. Active and inactive are the calls of the source. Rule as the data show it: active = inhibition above about 25%; inactive = the rest.

Usually inhibition stands for the change of the read-out against control, counted positive when it falls.

The assay can be described thus: repression of VP16-driven luciferase reporter – cell-based, luminescence, high throughput, counter-screen for SRC1 inhibitor project (AID 588824). The conditions noted are these: cell-based VP16 transactivation luciferase luminescence; at 3.6 µM; stronger effect = higher value.
Consider `COc1ccc(OCC(=O)Nc2ccc3c(c2)n(C)c(=O)n3C)cc1`, for which the inhibition is -5.89%.

For the molecule `Cc1nc(N=C(N)N)nc2ccccc12`, the inhibition is -11.1%. Under `CCOc1ncccc1C(=O)NC(C)CCc1ccccc1` (stereo not given) stands -0.39%; under `CCC(CC)C(=O)N(C)c1c(C)nc2c(OCc3ccc(OC(F)F)cc3)cccn12`, 5.06%. In the case of `Nc1ccn(C2OC(CO)C(O)C2O)c(=O)n1` (stereo not given), the inhibition is 20.1%. As to `O=C(COC(=O)C1CCN(c2ccc(C(F)(F)F)cn2)CC1)NCc1cccc(Cl)c1`, the inhibition is -3.36%. Under `CS(=O)(=O)c1ccc(NC(=O)CCN2C(=O)C3CCCCC3C2=O)cc1` (stereo not given) stands -10.5%. As for `CSc1ccc(CN2CCN(C(=O)CC(C)C)CC2)cc1`, the inhibition is -2.54%. On to `CN(Cc1ccccc1)C(=O)c1ccc(NC(=O)C2CCCN(C(=O)OC(C)(C)C)C2)cc1` (stereo not given), for which the inhibition is 8.32%. As for `Cc1nn(-c2ccccc2)c(N2CCCC2)c1/C=N/NC(=S)Nc1ccc(F)cc1`, the inhibition was 0.35%. The figure for `CC(=O)N1CN(C2CCCC2)Cc2c1sc1c2CCCC1` is 14.4%. Under `O=C1Nc2cc(C(=O)NCC3CCCO3)ccc2S/C1=C/c1ccccc1F` (stereo not given) stands -5.02%; under `COc1ccc(-c2[nH]ncc2CN2CCC(O)(c3ccc(Cl)cc3)CC2)cc1`, 10.8%; under `C/C(=N\NC(=O)C(C)Oc1ccc([N+](=O)[O-])cc1)c1ccccn1` (stereo not given), 45.6% (active). Consider `CN(C(=O)COC(=O)c1ccc2[nH]c3c(c2c1)CCCC3)C1CCS(=O)(=O)C1` (stereo not given), for which the inhibition was -0.75%.

As for `COc1ccc(OC)c(/C=N/NC(=O)c2cc3c(OC)cccc3[nH]2)c1`, the inhibition was -10%. Consider `CN(C(=O)c1cccc(NC(=O)Cc2ccc(NC(=O)C3CCCN(C(=O)CCc4ccccc4)C3)cc2)c1)C1CCCC1` (stereo not given), for which the inhibition was 19.6%. Under `CN1C(=O)C(O)(C2CCCCCC2=O)c2ccccc21` (stereo not given) stands -0.98%; under `O=C(Nc1sc2c(c1C(=O)NCCCO)CCCC2)c1ccccc1`, -14.6%; under `O=[N+]([O-])c1ccc(CSc2ccc(S(=O)(=O)N3CCOCC3)cn2)cc1`, 0.46%.

Consider `O=C(Nc1ccccc1)c1ccc(S(=O)(=O)NCc2cccnc2)cc1`, for which the inhibition was 0.28%. On to `O=C(NNc1ccnc2cc(Cl)ccc12)C1CCCCC1`, for which the inhibition was 31.1% (active).

Turning to `CCCCCN(C(=O)CCC(=O)OCC(=O)N(CC#N)c1ccccc1)c1c(N)n(CCCC)c(=O)[nH]c1=O`, the inhibition is 1.44%. Turning to `O=C(NNC(=O)c1ccccc1O)c1ccc(Cl)c(S(=O)(=O)N2CCc3ccccc32)c1`, the inhibition is 14.9%. The figure for `CCCC(=O)N1CCCC(c2cc(C(=O)Nc3ccccc3)no2)C1` (stereo not given) is -30.6%; for `COc1ccccc1C1NC(=O)NC(C)=C1C(=O)OC1CCCC(C)C1` (stereo not given) it is -1.62%. For the molecule `CC1CC(C)CN(c2ncnc3c2cnn3-c2ccc(Cl)cc2)C1` (stereo not given), the inhibition was -50.9%.

For `COc1cccc(C=NNC(=O)c2ccncc2)c1O`, the inhibition was 10.7%. The figure for `Cc1ccc(-n2ccc(-c3nn(-c4ccccc4)ccc3=O)n2)cc1` is 13.3%. Under `Cc1ccc(O)c(C(=O)c2cnn(C(=O)COc3ccc(Cl)cc3)c2)c1` stands 4.05%. Turning to `O=[N+]([O-])c1ccc(C[n+]2cccc3c4ccccc4ccc32)cc1`, the inhibition was 34.3% (active). For `CN1CCN(c2nc(-c3cccs3)nc3ccccc23)CC1`, the inhibition was 10%.

As for `O=C(c1ccccc1)C1CCN(C(=O)c2cccs2)CC1`, the inhibition is -0.27%. Turning to `Cc1ccc(S(=O)(=O)c2nc(-c3ccccc3Cl)oc2NCCCN2CCOCC2)cc1`, the inhibition was -5.68%. The figure for `CSc1ccc(CN2CCN(Cc3ccc([N+](=O)[O-])cc3)CC2)cc1` is 26.8% (active); for `COc1ccc(NC(=O)CN(C)C(=O)c2ccc(N3CCCCC3)c([N+](=O)[O-])c2)cc1` it is -5.37%; for `CC(C)Cn1c(N)c(C(=O)COC(=O)c2cc3ccccc3cc2O)c(=O)n(C)c1=O` it is 8.44%. Under `CCN(CC)S(=O)(=O)c1ccc(NC(=O)c2ccc(N3CCCC3=O)cc2)cc1` stands 22.8%; under `Cc1cc(C)c(OCCN2CCCC2)c(Cl)c1`, 2.73%. For `COc1ccc(-c2nc(N3CCOCC3)nc3n[nH]c(N)c23)cc1`, the inhibition was 17.9%.
